Screening data from PubChem.
TDP1 cell CPT = DT40-hTDP1 cell growth loss with CPT; AID 686979; chicken DT40 Tdp1-/-;hTDP1 cells + 20 nM CPT, ATP luminescence, 48 h; Potency, µM (titrated, usually from 46.2 µM), for inactives: at the top dose activity change, negative = growth inhibition, most hits filed as inhibitors; actives 12% (n = 420,000); also: potency is read from the fitted curve at half-maximal effect; % is scaled to controls: 0 for no effect and ±100 for the full control effect; nearly all actives have a fitted effect of over 55% in size
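Chicken DT40 Tdp1-/- cells stably complemented with human TDP1 were seeded at 400 cells/well in medium containing 20 nM camptothecin, exposed to pin-transferred compounds, and grown at 37 °C for at least 48 hr. Viability was read as ATP luminescence.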
TDP1 cell noCPT = qHTS for Inhibitors of human tyrosyl-DNA phosphodiesterase 1 (TDP1): qHTS in cells in absence of CPT. DT40 Tdp1-/- hTDP1 cells, no CPT, ATP luminescence, 48 h. Potency, µM (series often up to 46.2 µM), for the others: at the highest dose activity change, negative = growth inhibition, most hits filed as inhibitors. actives 15% (n = 420,000); also: potency is read from the fitted curve at half-maximal effect; % is scaled to controls: 0 for no effect and ±100 for the full control effect; nearly all actives have a fitted effect of over 55% in size
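Growth kinetics read by CellTiter-Glo luminescence after ≥48 hr at 37 °C. Cells: DT40 Tdp1-/- stably carrying human TDP1, 400 per well, compound exposure in the absence of CPT (DMSO vehicle).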
D3 ag = agonists of human D3 dopamine receptor; max activation, %; D3R DiscoveRx beta-arrestin cells, luminescence, 90 min; actives 0.58% (n = 410,000); P35462; in the data active = max activation above about 30%; also: 0% is about no effect
Target sequence (P35462 whole entry, looked up): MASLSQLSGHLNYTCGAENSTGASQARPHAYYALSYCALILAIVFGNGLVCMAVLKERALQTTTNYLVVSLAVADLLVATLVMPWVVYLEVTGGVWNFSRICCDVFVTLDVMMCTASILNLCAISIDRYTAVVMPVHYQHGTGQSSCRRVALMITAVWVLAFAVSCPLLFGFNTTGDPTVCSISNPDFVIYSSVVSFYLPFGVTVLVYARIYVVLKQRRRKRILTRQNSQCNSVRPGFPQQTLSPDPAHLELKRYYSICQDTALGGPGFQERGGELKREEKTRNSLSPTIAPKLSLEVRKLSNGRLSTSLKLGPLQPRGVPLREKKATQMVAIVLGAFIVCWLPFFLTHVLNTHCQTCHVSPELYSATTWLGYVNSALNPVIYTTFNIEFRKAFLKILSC
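Agonist mode: compounds and dopamine controls were applied to plated cells for 90 min at 37 degrees C after an overnight attachment at 1500 cells/well. Luminescent read-out followed 30 - 60 minutes at room temperature with DiscoveRx detection reagent.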
IL-1B inflam inh = blocks inflammasome-driven IL-1 beta release; THP-1 LPS/ATP IL-1B secretion, AlphaLISA, 16 h; stronger effect = lower value; activity change, % at 57.5 µM; actives 4.7% (n = 360,000); in the data active = activity change below about -50%; inconclusive = mostly about -30% to -49%; also: % is scaled to controls: 0 for no effect and ±100 for the full control effect
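THP-1 cells pretreated 1 hr with compounds (up to 57.5 uM final), then stimulated with LPS (250 ng/mL final) plus ATP (1.25 mM final); secreted IL-1B measured by AlphaLISA after 16 hr, decreased signal indicating inhibition.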
DRD3 antagonist = antagonists of human D3 dopamine receptor | P35462 | D3R cells, DiscoveRx beta-arrestin luminescence, antagonist mode; stronger effect = lower value | max response, negative = inhibition, % | actives 2.5% (n = 360,000) | AID 652054; in the data active = max response below about -50%; inconclusive = no clear call, values can overlap the other calls; also: % is scaled to controls: 0 for no effect and ±100 for the full control effect
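Cells expressing the human receptor were seeded at 1500 cells/well, incubated overnight at 37 degrees C in 5% CO2, then exposed to library compounds with dopamine controls for 90 minutes at 37 degrees C before luminescent detection.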
ClpP mod = qHTS Assay for Activators of ClpP; ATP-dependent Clp protease proteolytic subunit (Bacillus subtilis (strain 168)), P80244; purified B. subtilis ClpP, FRET peptide cleavage, 20 min; Potency, µM (highest dose often 57.5 µM), for inactives: top-dose activity change, negative = active; actives 1.9% (n = 340,000); active = well fitted falling curve with a large enough effect; inconclusive = small, poorly fitted or top-dose-only effect; inactive = no such curve, though single readings can be large or run the other way; also: potency is read from the fitted curve at half-maximal effect; the source files actives as falling curves though it sought activators and does not explain the sign; nearly all actives have a fitted effect of over 65% in size
Target sequence (P80244 whole entry, looked up): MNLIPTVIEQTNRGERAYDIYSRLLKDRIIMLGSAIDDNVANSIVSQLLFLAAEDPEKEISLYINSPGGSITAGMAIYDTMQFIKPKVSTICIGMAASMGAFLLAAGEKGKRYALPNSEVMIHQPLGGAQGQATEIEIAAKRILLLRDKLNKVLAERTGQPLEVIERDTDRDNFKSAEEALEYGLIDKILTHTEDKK
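FRET quenching reversal measured ClpP activation: 10 microg/mL B. subtilis ClpP at pH 8 with the FRET-FV decapeptide, read at 430 nm after 320 nm excitation. The 20-min minus 0-min signal was scaled between DMSO/no-enzyme wells and ADEP (5.8 microM final).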
Active calls of the source: *; ? = inconclusive; . = not tested or not shown; [ ] = another dose, or the depositor's remark. Hits are enriched below; roughly 21% of the tested compounds scored in any of these assays. Unless noted, calls follow the shape of the dose curve; as a rule, active = well fitted inhibition curve with a large enough effect; inconclusive = small, poorly fitted or top-dose-only effect; inactive = flat fitted curve, though single readings scatter.

SMILES	TDP1 cell CPT	TDP1 cell noCPT	D3 ag	IL-1B inflam inh	DRD3 antagonist	ClpP mod
COC(=O)/C=C/COc1ccccc1[N+](=O)[O-]	9.2µM*	13µM*	-6.4	1.2	-11.2	-0.4%
C=C1[C@H](C)CN[C@H]1CCO	1.7%	5.6%	4.2	23.2	-5.3	-2.3%
O=C(O)/C=C/c1nc(-c2ccccc2)n2ccccc12	-7.7%	0.0%	-9.1	10.6	-4.1	31.6µM*
CN(C)CCCNC1=CC(=O)CC(c2ccccc2)C1 (configuration not stated)	2.8%	-7.0%	-13.0	-3.2	-27.8	.
Nc1nnc(CC(=O)N/N=C/c2ccc(-c3ccc(Cl)cc3Cl)o2)s1	-16.4%	-14.6%	-8.5	36.5	-7.1	0.2%
CCc1ccc(NC(=O)Cn2c(=O)n(-c3cc(C)cc(C)c3)c(=O)c3oc4ccccc4c32)cc1	-2.9%	-17.8%	-8.8	.	.	-23.2%
CCOC(=O)c1c(C)[nH]c(C)c1C(=O)COC(=O)C1CC(=O)N(CCc2ccccc2)C1 (configuration not stated)	3.1%	-1.2%	-0.6	-6.3	-10.9	-2.4%
C#CCOCCOCCOCCNc1nc(N2CCN(C(=O)CCCCCCCCCCNC(=O)[C@@H](CCSC)n3cc(CCO)nn3)CC2)nc(N2CCN(C(=O)CCCCCCCCCCNC(=O)[C@@H]([C@H](C)O)n3cc(C)nn3)CC2)n1	6.51µM*	9.2µM*	-8.6	?	-3.2	-1.4%
CC(Oc1ccc(Cl)cc1)C(=O)NNC(=S)NC(=O)c1ccco1 (configuration not stated)	?	16.4µM*	-7.2	72.9	24.7	-2.1%
C/C(CC(=O)Nc1ccc(OCc2ccccc2)cc1)=N\NC(=O)C(=O)Nc1cccc(C)c1	?	9.2µM*	3.8	?	0.0	-6.1%
Cc1ccc(Nc2cc(C)nn2-c2nc(C)cc(C)n2)cc1	5.8µM*	5.8µM*	0.2	-27.7	?	1.5%
Cc1cc(C)c(CN2CCN(C(=O)Cn3cnc4c(NCc5ccccc5)ncnc43)CC2)c(C)c1	5.8µM*	1.84µM*	30.5*	?	10.5	0.6%
CC(C)(C)[C@H]1COC(=O)[C@@H](NC(=O)OCC2c3ccccc3-c3ccccc32)C/C=C\C[C@@H](CC(=O)N[C@@H](CO)Cc2ccccc2)C(=O)N1	9.2µM*	6.51µM*	0.9	-7.2	0.0	-2.6%
CC1(C)C2CC=C(/C=N/NC(=O)c3ccc(O)cc3)C1C2 (configuration not stated)	4.5%	-18.5%	-12.3	-54.2*	-8.6	.
CC1=C(C(=O)Nc2ccc(F)cc2)C(c2ccc(N(C)C)cc2)NC(=O)N1 (configuration not stated)	2.5%	-12.6%	8.5	.	.	1.8%
O=C(COc1ccccc1[N+](=O)[O-])c1ccccc1	3.66µM*	5.17µM*	0.7	-17.9	0.8	.
COC(=O)C1CCN(c2nc(CN(C)C3CCOC3)nc3cc(OC)c(OC)cc23)CC1 (configuration not stated)	10.9%[9.04 µM]	-26.0%	.	.	.	.
COCCn1c(SCC(=O)c2ccc3c(c2)OCCO3)nnc1C(C)C	-2.7%	-13.1%	1.1	1.1	-25.5	-0.9%
COc1cccc(Cn2cc(-c3cccc(C(F)(F)F)c3)nn2)c1	?	?	3.1	5.0	10.7	-3.1%
CCN(CC)C(=O)/C(=C/c1cccc([N+](=O)[O-])c1)NC(=O)c1ccco1	-26.0%	?	-6.0	24.5	?	.
CC(Sc1nnnn1C)C(=O)Nc1ccc2c(c1)OCCO2 (configuration not stated)	-6.3%	-1.8%	17.9	13.0	5.0	0.2%
Cc1cc(=O)[nH]c2nnc(SCC(=O)Nc3ccc(F)cc3F)n12	7.6%	-3.1%	-8.9	.	.	-0.1%
COC(=O)c1ccccc1NC(=O)NCc1ccccn1	?	-30.0%	-4.9	24.0	-16.2	28.2µM*
CC(C)CCNC(=O)c1ccc2c(c1)NC(=O)C(CS(=O)(=O)Cc1ccc(F)cc1)N2 (configuration not stated)	16.4µM*	16.4µM*	-5.7	.	.	-23.0%
Cc1ccccc1NC(=O)CSc1c(C(C)C)cnc2c1c(=O)n(C)c(=O)n2C	-51.6%	?	2.5	.	.	-7.8%
SMILES	TDP1 cell CPT	TDP1 cell noCPT	D3 ag	IL-1B inflam inh	DRD3 antagonist	ClpP mod
O=C(CCCN1C(=O)/C(=C\c2cccc(Br)c2)SC1=S)Nc1ccc(C(=O)O)cc1	5.7%	-16.0%	-0.1	-3.9	-7.4	-0.1%
O=C(NC(=S)NCc1ccc(Cl)cc1)c1ccco1	?	?	-4.4	-100.9*	-11.8	-4.5%
Cn1cc(C(=O)O)c(=O)c2cc(S(=O)(=O)N3CCCCC3)ccc21	-22.4%	?	-16.9	.	.	-17.2%
O=C(CSc1nnc2sc3ccccc3n12)NCc1ccco1	?	12.6µM*	21.1	31.5	-7.6	0.1%
CSc1ccc(C2c3c(-c4ccccc4O)n[nH]c3C(=O)N2Cc2ccncc2)cc1 (configuration not stated)	23.1µM*	18.4µM*	6.4	.	.	0.9%
COc1ccc(NS(=O)(=O)c2ccc(-c3cnc(C4CC4)o3)cc2)cc1Cl	0.651µM*	1.46µM*	-16.9	.	.	-1.6%
CC(C)CN(CCCNC(=O)Cn1ncc2c3ccccc3n(C)c2c1=O)CC(C)C	-3.3%	-17.0%	5.8	.	.	-15.8%
Cc1ccc2oc(-c3ccc(C)c(NC(=O)C(C)(C)Oc4ccc(Cl)cc4)c3)nc2c1	?	?	13.9	.	.	3.6%
C=CCn1cc(C(=O)NCCOC)c(=O)c2cc(S(=O)(=O)N3CCCCCC3)ccc21	?	?	-1.9	-16.8	-2.6	0.0%
CC(C)c1ccc(-c2noc(SCC(=O)N3CCN(c4ccccc4F)CC3)n2)cc1	23.1µM*	20.6µM*	9.4	.	.	0.2%
C/C(=N\NS(=O)(=O)c1ccc(C)c([N+](=O)[O-])c1)c1ccc2c(c1)OCO2	-3.4%	-4.3%	-14.4	0.0	-18.9	-4.1%
c1csc(C2Nc3ccccc3-c3nc4ccccc4n32)c1 (configuration not stated)	16.4µM*	?	-3.9	?	-3.4	10.7%
COc1ccccc1NC(=O)n1ncc2c(C)cccc21	-18.2%	-15.7%	3.4	.	.	-1.3%
